# Assay results taken from ChEMBL document CHEMBL2218924, “A broad activity screen in support of a chemogenomic map for kinase signalling research and drug discovery” (Biochem J, 2013).
# What was measured:
# [1] = molecular target: T1, Serine/threonine-protein kinase TBK1 (Homo sapiens) (UniProt Q9UHD2); conditions: at 10 µM
# T1 sequence (whole entry): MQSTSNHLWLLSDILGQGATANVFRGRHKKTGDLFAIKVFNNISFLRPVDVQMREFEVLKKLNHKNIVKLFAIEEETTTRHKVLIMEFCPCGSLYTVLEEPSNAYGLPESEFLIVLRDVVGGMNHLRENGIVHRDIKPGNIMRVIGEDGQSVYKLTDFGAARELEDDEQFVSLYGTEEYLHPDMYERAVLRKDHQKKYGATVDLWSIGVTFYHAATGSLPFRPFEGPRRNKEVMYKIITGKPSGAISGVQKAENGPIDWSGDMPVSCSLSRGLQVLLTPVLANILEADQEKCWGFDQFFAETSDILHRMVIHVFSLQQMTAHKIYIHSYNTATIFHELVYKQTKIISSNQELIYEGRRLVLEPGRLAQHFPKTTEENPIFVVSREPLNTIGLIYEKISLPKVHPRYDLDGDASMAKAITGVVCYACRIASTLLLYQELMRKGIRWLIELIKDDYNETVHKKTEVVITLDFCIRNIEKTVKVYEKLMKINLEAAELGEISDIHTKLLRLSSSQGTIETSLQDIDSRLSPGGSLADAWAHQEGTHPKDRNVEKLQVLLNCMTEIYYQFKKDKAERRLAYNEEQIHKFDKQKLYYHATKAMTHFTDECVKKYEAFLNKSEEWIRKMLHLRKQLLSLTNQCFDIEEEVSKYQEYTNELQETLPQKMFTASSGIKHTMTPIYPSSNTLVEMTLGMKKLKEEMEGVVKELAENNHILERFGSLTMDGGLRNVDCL
# [2] = molecular target: T2, TGF-beta receptor type-1 (Homo sapiens) (UniProt P36897); conditions: at 1 µM
# T2 sequence (whole entry): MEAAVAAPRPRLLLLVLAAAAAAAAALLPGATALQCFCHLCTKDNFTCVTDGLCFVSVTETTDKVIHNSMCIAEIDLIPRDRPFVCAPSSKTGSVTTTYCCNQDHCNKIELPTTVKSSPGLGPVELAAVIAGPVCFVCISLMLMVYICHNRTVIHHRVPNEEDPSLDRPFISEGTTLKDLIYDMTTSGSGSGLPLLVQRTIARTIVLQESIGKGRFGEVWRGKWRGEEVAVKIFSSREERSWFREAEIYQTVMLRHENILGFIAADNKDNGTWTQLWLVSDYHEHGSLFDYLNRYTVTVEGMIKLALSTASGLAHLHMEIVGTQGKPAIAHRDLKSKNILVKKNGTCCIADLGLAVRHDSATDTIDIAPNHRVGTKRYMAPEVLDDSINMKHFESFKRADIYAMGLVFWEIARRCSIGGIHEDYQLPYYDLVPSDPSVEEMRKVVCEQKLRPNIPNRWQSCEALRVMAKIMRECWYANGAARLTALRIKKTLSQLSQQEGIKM
# [3] = molecular target: T2, TGF-beta receptor type-1 (Homo sapiens); conditions: at 10 µM
# [4] = molecular target: Insulin-like growth factor 1 receptor (Homo sapiens) (UniProt P08069); conditions: at 1 µM
# Chain of Insulin-like growth factor 1 receptor (Homo sapiens) (P08069 31-736 limits assumed): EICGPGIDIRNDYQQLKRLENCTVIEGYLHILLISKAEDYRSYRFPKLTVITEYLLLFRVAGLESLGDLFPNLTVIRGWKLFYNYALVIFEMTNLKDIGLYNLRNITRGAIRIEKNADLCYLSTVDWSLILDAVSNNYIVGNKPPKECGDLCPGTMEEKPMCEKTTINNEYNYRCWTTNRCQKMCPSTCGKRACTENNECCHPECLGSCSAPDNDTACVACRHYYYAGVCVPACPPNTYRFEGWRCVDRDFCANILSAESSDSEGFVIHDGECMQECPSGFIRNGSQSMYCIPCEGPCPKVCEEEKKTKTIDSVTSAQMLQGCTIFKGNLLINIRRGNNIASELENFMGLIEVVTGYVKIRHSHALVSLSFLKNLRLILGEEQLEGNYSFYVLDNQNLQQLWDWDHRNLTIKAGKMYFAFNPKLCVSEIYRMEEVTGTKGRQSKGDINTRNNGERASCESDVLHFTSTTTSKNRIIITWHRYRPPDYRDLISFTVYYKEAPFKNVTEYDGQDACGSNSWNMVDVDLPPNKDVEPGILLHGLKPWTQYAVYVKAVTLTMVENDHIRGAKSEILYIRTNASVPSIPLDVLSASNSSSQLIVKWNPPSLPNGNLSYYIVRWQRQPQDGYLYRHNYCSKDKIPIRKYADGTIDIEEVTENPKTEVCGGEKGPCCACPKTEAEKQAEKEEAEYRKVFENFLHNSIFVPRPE
# Chain of Insulin-like growth factor 1 receptor (Homo sapiens) (P08069 741-1367 limits assumed): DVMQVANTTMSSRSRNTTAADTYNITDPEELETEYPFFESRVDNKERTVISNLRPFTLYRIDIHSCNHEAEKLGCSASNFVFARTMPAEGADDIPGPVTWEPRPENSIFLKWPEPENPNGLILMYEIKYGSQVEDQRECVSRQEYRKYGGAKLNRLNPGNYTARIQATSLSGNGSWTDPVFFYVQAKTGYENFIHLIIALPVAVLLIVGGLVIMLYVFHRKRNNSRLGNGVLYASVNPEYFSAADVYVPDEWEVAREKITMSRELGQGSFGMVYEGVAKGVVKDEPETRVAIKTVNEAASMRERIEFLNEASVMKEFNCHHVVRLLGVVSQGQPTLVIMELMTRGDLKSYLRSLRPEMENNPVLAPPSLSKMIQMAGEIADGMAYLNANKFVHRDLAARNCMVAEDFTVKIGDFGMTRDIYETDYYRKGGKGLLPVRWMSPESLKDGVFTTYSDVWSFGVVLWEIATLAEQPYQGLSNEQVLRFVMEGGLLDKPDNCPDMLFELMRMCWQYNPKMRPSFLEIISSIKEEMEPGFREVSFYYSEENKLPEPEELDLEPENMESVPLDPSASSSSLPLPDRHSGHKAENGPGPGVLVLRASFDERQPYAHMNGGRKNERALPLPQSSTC
# [5] = molecular target: Insulin-like growth factor 1 receptor (Homo sapiens) (UniProt P08069); conditions: at 10 µM
# [6] = molecular target: T3, Inhibitor of nuclear factor kappa-B kinase subunit alpha (Homo sapiens) (UniProt O15111); conditions: at 1 µM
# T3 sequence (whole entry): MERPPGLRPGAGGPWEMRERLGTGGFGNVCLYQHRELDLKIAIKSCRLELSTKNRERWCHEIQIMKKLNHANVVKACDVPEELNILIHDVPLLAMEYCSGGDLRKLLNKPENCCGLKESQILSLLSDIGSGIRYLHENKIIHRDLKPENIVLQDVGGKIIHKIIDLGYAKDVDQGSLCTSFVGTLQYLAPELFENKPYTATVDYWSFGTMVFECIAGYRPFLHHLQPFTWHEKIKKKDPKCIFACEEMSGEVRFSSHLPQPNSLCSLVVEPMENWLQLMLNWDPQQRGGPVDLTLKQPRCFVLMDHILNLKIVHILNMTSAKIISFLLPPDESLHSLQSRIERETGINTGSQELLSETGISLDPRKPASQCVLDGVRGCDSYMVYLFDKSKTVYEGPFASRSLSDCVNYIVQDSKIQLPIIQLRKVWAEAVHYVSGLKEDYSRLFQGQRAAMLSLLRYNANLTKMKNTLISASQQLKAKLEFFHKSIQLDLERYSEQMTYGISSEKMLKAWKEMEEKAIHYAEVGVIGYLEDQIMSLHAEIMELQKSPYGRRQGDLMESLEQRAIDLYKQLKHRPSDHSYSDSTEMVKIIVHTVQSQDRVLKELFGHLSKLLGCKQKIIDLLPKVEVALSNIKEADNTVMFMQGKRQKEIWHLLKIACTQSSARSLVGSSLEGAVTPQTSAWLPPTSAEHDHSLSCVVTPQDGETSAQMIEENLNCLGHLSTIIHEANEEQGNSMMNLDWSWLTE
# [7] = molecular target: T3, Inhibitor of nuclear factor kappa-B kinase subunit alpha (Homo sapiens); conditions: at 10 µM
# [8] = molecular target: T4, Inhibitor of nuclear factor kappa-B kinase subunit beta (Homo sapiens) (UniProt O14920); conditions: at 1 µM
# T4 sequence (whole entry): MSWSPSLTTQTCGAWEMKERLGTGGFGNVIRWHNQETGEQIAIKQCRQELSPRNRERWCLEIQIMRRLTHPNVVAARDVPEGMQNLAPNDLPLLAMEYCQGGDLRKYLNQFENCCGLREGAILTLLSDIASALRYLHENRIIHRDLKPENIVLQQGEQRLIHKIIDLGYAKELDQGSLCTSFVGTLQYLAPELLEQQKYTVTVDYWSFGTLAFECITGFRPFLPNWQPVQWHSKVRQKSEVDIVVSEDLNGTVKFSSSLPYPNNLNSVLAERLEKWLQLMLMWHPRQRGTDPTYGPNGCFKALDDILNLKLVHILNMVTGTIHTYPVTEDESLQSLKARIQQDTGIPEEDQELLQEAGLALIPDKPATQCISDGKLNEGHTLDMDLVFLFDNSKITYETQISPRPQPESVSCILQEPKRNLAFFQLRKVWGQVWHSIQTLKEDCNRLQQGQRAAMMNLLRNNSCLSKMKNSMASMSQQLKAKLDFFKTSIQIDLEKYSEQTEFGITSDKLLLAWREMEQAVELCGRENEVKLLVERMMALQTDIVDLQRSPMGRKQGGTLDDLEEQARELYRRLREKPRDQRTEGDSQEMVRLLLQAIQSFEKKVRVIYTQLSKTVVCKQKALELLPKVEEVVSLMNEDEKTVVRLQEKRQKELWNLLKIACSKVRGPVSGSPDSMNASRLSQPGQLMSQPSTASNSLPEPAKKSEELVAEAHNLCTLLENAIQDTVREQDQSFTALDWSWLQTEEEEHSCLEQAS
# [9] = molecular target: T4, Inhibitor of nuclear factor kappa-B kinase subunit beta (Homo sapiens); conditions: at 10 µM
# [10] = molecular target: Insulin receptor (Homo sapiens) (UniProt P06213); conditions: at 1 µM
# Chain of Insulin receptor (Homo sapiens) (P06213 28-758 limits assumed): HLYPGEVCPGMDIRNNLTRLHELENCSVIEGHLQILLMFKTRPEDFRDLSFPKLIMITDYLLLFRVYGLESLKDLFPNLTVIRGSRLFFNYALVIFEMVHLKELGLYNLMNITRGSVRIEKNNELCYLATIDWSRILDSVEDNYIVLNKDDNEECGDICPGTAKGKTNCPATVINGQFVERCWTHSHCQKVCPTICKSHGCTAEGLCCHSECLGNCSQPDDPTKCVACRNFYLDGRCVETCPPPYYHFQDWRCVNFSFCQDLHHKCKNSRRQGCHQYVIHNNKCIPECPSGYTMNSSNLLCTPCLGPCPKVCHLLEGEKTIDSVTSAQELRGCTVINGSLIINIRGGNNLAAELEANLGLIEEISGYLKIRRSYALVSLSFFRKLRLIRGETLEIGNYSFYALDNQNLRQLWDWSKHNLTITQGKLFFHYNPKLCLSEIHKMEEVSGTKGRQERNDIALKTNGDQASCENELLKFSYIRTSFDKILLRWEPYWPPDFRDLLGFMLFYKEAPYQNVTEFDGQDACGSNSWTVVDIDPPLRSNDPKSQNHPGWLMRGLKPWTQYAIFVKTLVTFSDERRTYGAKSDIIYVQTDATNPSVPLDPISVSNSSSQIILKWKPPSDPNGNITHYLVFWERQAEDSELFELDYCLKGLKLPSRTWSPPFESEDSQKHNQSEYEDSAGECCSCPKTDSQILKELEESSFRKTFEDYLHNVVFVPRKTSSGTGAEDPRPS
# Chain of Insulin receptor (Homo sapiens) (P06213 763-1382 limits assumed): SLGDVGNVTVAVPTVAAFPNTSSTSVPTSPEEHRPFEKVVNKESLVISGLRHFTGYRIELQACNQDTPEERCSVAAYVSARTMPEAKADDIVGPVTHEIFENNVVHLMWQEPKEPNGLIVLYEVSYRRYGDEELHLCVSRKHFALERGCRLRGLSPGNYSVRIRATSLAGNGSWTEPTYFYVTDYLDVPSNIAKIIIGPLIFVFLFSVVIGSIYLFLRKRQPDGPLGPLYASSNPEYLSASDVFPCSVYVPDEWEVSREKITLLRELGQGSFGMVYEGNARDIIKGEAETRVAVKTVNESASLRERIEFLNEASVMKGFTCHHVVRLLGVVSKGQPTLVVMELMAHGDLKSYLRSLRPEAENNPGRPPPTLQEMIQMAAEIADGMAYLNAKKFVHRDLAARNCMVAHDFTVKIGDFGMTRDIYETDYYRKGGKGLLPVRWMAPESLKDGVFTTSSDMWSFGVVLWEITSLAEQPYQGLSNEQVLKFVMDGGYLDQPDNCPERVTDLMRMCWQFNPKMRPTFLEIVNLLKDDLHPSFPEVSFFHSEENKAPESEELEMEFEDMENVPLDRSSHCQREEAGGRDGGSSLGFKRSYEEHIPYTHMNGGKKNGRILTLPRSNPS
compound,measurement,setting,value
CNc1cc2c(Nc3cccc(Br)c3)ncnc2cn1,residual activity,[1],64%
same,residual activity,[2],87%
same,residual activity,[3],94%
same,residual activity,[4],96%
same,residual activity,[5],94%
same,residual activity,[6],108%
same,residual activity,[7],101%
same,residual activity,[8],92%
same,residual activity,[9],76%
same,residual activity,[10],91%
